NS1 function inh – inhibitors of influenza NS1 protein function; Potency, µM (series often up to 46.1 µM), inactives show top-dose activity, positive = more growth; hit rate 0.4% among 270,000; AID 2326; calls by dose curve; also: potency is read from the fitted curve at half-maximal effect; actives are rising curves; nearly all actives have a fitted effect of over 50% in size
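Recovery from NS1-induced slow growth read by OD600 in budding yeast switched to galactose assay medium (pH 6.0, -URA) at 1:100 dilution. Compound 23 nl per well; the matching strain lacking NS1 serves as control.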
Shiga toxin inh – Shiga toxin inhibition. AID 2315. Vero cells, Shiga toxin protein synthesis inhibition reporter. hit rate 9.2% among 290,000. inhibition, % at 38.7 µM; in the data active = inhibition mostly above about 28%, no sharp cut-off; inactive = mostly below about 43%; also: 0% is about no effect
SARS PLpro yeast – inhibitors of SARS-CoV papain-like protease in yeast; S. cerevisiae expressing SARS-CoV PLpro, growth rescue; Potency, µM (series often up to 32.9 µM), for inactives: at the highest dose activity, positive = growth rescue, hits mostly activators; hit rate 0.19% among 330,000; AID 485353; calls by dose curve; also: potency is read from the fitted curve at half-maximal effect; 0% is about no effect; nearly all actives have a fitted effect of over 55% in size
Pf growth 96h – P. falciparum growth inhibition at 96 hour, primary screen for plastid delayed-death inhibitors. Potency, µM (highest dose often 28.7 µM), without a hit: at the top dose activity change, negative = inhibition, actives largely listed as inhibitors. P. falciparum luciferase reporter growth, 96 h. AID 504834. hit rate 6.9% among 320,000; also: potency is read from the fitted curve at half-maximal effect; % is scaled to controls: 0 for no effect and ±100 for the full control effect
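96 h incubation, 37 C, 5% CO2, of luciferase-reporter P. falciparum-infected RBCs (2% hematocrit, 0.05% parasitemia final) with test compounds; endpoint luminescence.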
Cycloheximide cs – counter-screen hit for Shiga toxin inhibitors, cycloheximide; cell reporter, cycloheximide protein synthesis inhibition counterscreen; max response, %; hit rate 12% among 300,000; AID 2314; in the data active = max response mostly above about 13%, no sharp cut-off; inactive = mostly below about 14%; also: read at 38.3 µM for the half of the compounds with a filed dose; 0% is about no effect
Pf growth 48h – inhibits P. falciparum growth in the first generation, 48 h | P. falciparum luciferase growth in erythrocytes, 48 h | Potency, µM (doses to about 28.7 µM), inactives show top-dose activity change, negative = inhibition, hits mostly inhibitors | hit rate 5.9% among 310,000 | AID 504832; also: potency is read from the fitted curve at half-maximal effect; % is scaled to controls: 0 for no effect and ±100 for the full control effect
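Firefly luciferase activity from engineered P. falciparum reports growth; inhibitors lower the luminescent signal. Cultures contained 2% hematocrit erythrocytes at 0.1% final parasitemia.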
* hit, by the source's call; u = inconclusive; x = no result shown; + = active, no number; [ ] = remark or other dose. The list is not random: actives were taken first. Their share in the collection is about 21%. Unless noted, calls follow the shape of the dose curve; as a rule, active = well fitted inhibition curve with a large enough effect; inconclusive = small, poorly fitted or top-dose-only effect, or another doubt; inactive = no such curve, though single readings can be large or run the other way.

SMILES	NS1 function inh	Shiga toxin inh	SARS PLpro yeast	Pf growth 96h	Cycloheximide cs	Pf growth 48h
COc1ccccc1C(CNC(=O)C(C)(C)Oc1ccc(Cl)cc1)N1CCCC1 (configuration not stated)	x	x	5%	u	x	13µM*
O=C(CCS(=O)(=O)c1ccc(Cl)cc1)NCCc1c[nH]c2ccccc12	x	-1	2%	-1%	-2	4%
Cc1cc(C)n(CC(C)NCc2cn[nH]c2-c2ccc(C)c(C)c2)n1 (configuration not stated)	-2%	0	0%	u	-3	8%
Fc1ccc(/C=N\Nc2cccc(F)c2)cc1	19%	-9	0%	-9%	-2	9%
COc1cc(F)c(S(=O)(=O)N2CCN(S(=O)(=O)c3ccc4c(c3)OCCO4)CC2)c(F)c1	x	-5	x	x	-7	x
CCN(CC)C(=O)c1ccc(NC(=O)c2cccc(S(=O)(=O)N3CCN(Cc4ccccc4)CC3)c2)cc1	x	x	4%	12µM*	x	10µM*
CSC1=C(C#N)C(c2ccccc2Cl)C2=C(N1)c1ccccc1C2=O (configuration not stated)	-31%	15	-1%	u	-2	-13%
Cc1ccc(OCc2cc(C(=O)N(C)CCc3ccccn3)no2)cc1C	-14%	109*	-3%	-19%	83*	u
CCOC(=O)N1CCc2c(sc(NC(=O)C3=COCCO3)c2C(N)=O)C1	6%	-4	-3%	u	-1	u
COc1cc(/C=C2/C(=N)N3C=CSC3=NC2=O)ccc1OCCCOc1ccccc1C	3%	54*	1%	-1%	10	-17%
CN(C)S(=O)(=O)n1cnc([C@@H]2[C@H]3C(=O)OC[C@@H]3C[C@@]23N=CN(Cc2ccccc2)C3=O)c1	x	x	1%	u	x	8%
O=C(CSc1nc2ccccc2o1)c1ccccc1	-5%	+	12%	-26%	47*	141%
Cc1cc2c(s1)c1cnn(Cc3ccc(-c4ccccc4)cc3)c(=O)c1n2C	x	-7	x	x	-3	x
Cc1c(/C=N/NC(=O)c2sc3ccccc3c2Cl)cnn1C	-86%	14	-9%	76%	13	-16%
COc1cc2c(cc1OC)CN(c1ccc(F)cc1[N+](=O)[O-])CC2	-2%	72*	-4%	15%	30*	3%
CCc1ccc(OCC(=O)N2CCc3ccccc32)cc1	-29%	96*	-6%	41%	35*	37%
CCn1cc(C(=O)NC2CC3CCC2C3)c(=O)c2ccc(C)nc21 (configuration not stated)	-6%	-14	-3%	5.2µM*	-2	-13%
O=C(C1CCCO1)N1CCc2ccccc21 (configuration not stated)	-1%	-4	3%	u	11	-1%
C/C(CC(=O)Nc1ccc(Cl)cc1Cl)=N\NC(=O)C(=O)N1CCCC1	x	18	0%	25%	4	5%
O=C(NC(=O)c1cccc(F)c1)OC[C@@H]1CCCN2CCCC[C@H]12	-5%	-13	26%	u	-5	7%
CCOc1ccc(C(=O)CCC(=O)N(CC)CC(=O)NCc2ccc(Cl)cc2)cc1	-11%	23	-3%	u	9	27%
CC(=O)Nc1ccc(NC(=O)c2ccc(C3SCC(=O)N3CCc3ccccc3)cc2)cc1 (configuration not stated)	3%	-10	20%	12µM*	-6	-19%
COc1ccc(NC(=O)CN(C)C(=O)c2cc3c(s2)CCC(C)C3)cc1 (configuration not stated)	-51%	19	-5%	-8%	14*	-14%
O=c1n(CC2CO2)c(=O)n(CC2CO2)c(=O)n1CC1CO1 (configuration not stated)	x	x	x	6µM*	x	9.5µM*
COc1ccc(C2CC(c3cccs3)=NN2C(=O)c2ccco2)cc1OC (configuration not stated)	1%	18	1%	0.13µM*	3	0.26µM*
SMILES	NS1 function inh	Shiga toxin inh	SARS PLpro yeast	Pf growth 96h	Cycloheximide cs	Pf growth 48h
COc1ccc(-c2csc(NC(=O)CSC(C)C(=O)Nc3cc(C)on3)n2)cc1OC (configuration not stated)	x	x	1%	u	x	u
Cc1ccc(CNC(=O)C2(C)Oc3ccccc3NC2=O)cc1 (configuration not stated)	-9%	-9	-4%	2%	-2	x
Cc1ccc(N(CC(=O)NCc2cccnc2)S(C)(=O)=O)cc1C	5%	-13	0%	4.1µM*	1	11%
CCOc1ccc(-c2cccc(NC(=O)COc3ccccc3)c2)nn1	-3%	19	-3%	u	27*	-6%
COc1cc(CCC(=O)Nc2cnc3ccccc3c2)cc(OC)c1OC	-6%	-4	-1%	-29%	5	u
COCCCNC(=O)CSc1ccsc1[N+](=O)[O-]	-3%	-2	-1%	-36%[5.75 µM]	7	1%
Cc1cccc(NS(=O)(=O)c2ccc(-c3ccc(=O)[nH]n3)o2)c1	5%	-9	27%	-4%	0	-1%
CC(=O)Nc1ccc(S(=O)(=O)N2CCN(C(=O)c3ncoc3-c3cccc(F)c3)CC2)cc1	-66%	-12	-2%	-1%	-6	-5%
CCn1cc(C(=O)NC2CCCCC2C)c(=O)c2ccc(C)nc21 (configuration not stated)	-35%	-3	x	12µM*	-3	1%
CCC(=O)N1CCc2cc(S(=O)(=O)CCC(=O)NCc3ccco3)ccc21	x	-5	1%	u	-2	-16%
O=C(CCN1CCCCC1=O)NC1CCCN(Cc2ccc(Cl)cc2)C1 (configuration not stated)	-19%	-10	9%	u	2	-11%
CCCCCCSc1cc(-c2nc3cnccn3c2NCc2ccccc2)ccc1OC	x	x	3%	5.9µM*	x	7.4µM*
CCC(Oc1cc(Cl)ccc1Cl)C(=O)N1CCC2(CC1)OCCO2 (configuration not stated)	-14%	64*	-1%	13%	31*	91%
O=C(Nc1sc2c(c1C(=O)O)CCC2)c1ccc(F)cc1	-4%	37*	-11%	21%	8	68%
CCCc1nn2c(=O)cc(CSCC(=O)Nc3ccc(OC)cc3)nc2s1	-1%	-6	10%	-23%	-6	-4%
COc1cc(O)oc1C=Nc1ccc(C(=O)O)cc1	x	3	-5%	24%	-3	u
COC(=O)[C@]1(C)N[C@H](CN(C)C(=O)Nc2ccc(C(F)(F)F)cc2)[C@@H]2C(=O)N(C)C(=O)[C@@H]21	x	x	0%	x	x	x
CC(C)CCn1c(Sc2nc3ccccc3o2)nc2c1c(=O)[nH]c(=O)n2C	-9%	69*	-3%	-29%	73*	u
CCc1cc2c(=O)c(-c3ccc4c(c3)OCCO4)coc2cc1OS(C)(=O)=O	12%	79*	-4%	27%	42*	68%
CNC(=O)COC(=O)/C=C/c1cn(-c2ccccc2)nc1-c1ccc(C)o1	3%	9	0%	7.4µM*	3	12µM*
NS(=O)(=O)c1ccc(CCN=C(NS(=O)(=O)c2cccs2)c2ccccc2)cc1	x	16	1%	3%	-1	24%
CN(C(=O)COC(=O)CN1C(=O)C2CC=CCC2C1=O)c1ccccc1 (configuration not stated)	x	x	-5%	1%	x	11%
O=C(CSc1cnc2ccccc2n1)NC1CCCC1	-9%	44	-1%	28%	5	x
